Some test systems named below: DU-145 prostate; K-562 leukemia; MALME-3M melanoma; MDA-MB-231 breast; RXF 393 renal; SF-268 CNS; SF-295 CNS; SF-539 CNS; M14 melanoma; HCT-15 colon; HT29 colon; SNB-75 CNS; SNB-19 CNS; U251 CNS; PC-3 prostate; UACC-62 melanoma; LOX IMVI melanoma; SK-MEL-28 melanoma; SK-MEL-5 melanoma.
What all share (experiment): NCI-60 one-dose screen, 48 h (100 = growth as untreated, 0 = no growth, -100 = all killed)
Common to all, as to settings: 10 µM unless noted

The panel holds about 83,000 compounds, 20% with a hit somewhere; the sample as a whole holds those more often.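 A percent growth of 40 corresponds to 60% growth inhibition; 0 means no net growth; -100 means all cells died. Active threshold: below 10.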 Unmarked numbers belong to inactive results. Activity calls are given as the source filed them.

For `O=C(Cn1c(=O)ccn(CCCCCCCCOc2ccc(Br)cc2)c1=O)Nc1ccc(Oc2ccc(Cl)cc2)cc1`, the growth in the experiment with DU-145 prostate is 73.7%; in the experiment with K-562 leukemia it was 40.5%; with MALME-3M melanoma it was 69.8%; with MDA-MB-231 breast, 66.6%; with RXF 393 renal, 79.8%; in the experiment on SF-268 CNS, 71.1%. Moreover, the growth in the experiment on SF-295 CNS is 52.9%; with SF-539 CNS, 61.9%; in the experiment on M14 melanoma it was 70.1%; in the experiment on HCT-15 colon it was 80.4%; with HT29 colon, 66%; in the experiment on SNB-75 CNS, 70.8%. For the same molecule, the growth in the experiment on SNB-19 CNS is 78.7%; in the experiment on U251 CNS it was 74.1%; with PC-3 prostate it was 44.6%; in the experiment with UACC-62 melanoma, 36.1%; in the experiment on LOX IMVI melanoma, 51.1%; in the experiment on SK-MEL-28 melanoma, 72.8%.
`CN(N)c1nc2sc3c(c2c(=O)[nH]1)CCCC3`: the growth with DU-145 prostate was 101%; in the experiment with K-562 leukemia, 109%; with MALME-3M melanoma, 88.7%; with MDA-MB-231 breast, 102%; in the experiment on RXF 393 renal, 108%; in the experiment with SF-268 CNS, 95.9%. The growth in the experiment on SF-295 CNS is 93%; in the experiment on SF-539 CNS, 98.7%; with M14 melanoma, 98.7%; with HCT-15 colon, 99.6%; in the experiment with HT29 colon, 90.4%; in the experiment with SNB-75 CNS, 91.9%. The growth in the experiment on SNB-19 CNS is 105%; in the experiment with U251 CNS, 92.1%; with PC-3 prostate, 94.9%; with SK-MEL-5 melanoma, 106%; in the experiment on UACC-62 melanoma, 110%; with LOX IMVI melanoma, 102%. Also, in the experiment with SK-MEL-28 melanoma, the growth was 114%.
Regarding `COC(=O)C1=C(C(=O)OC)C23C=C(C)C1C2=C(C)C1(CC1)[C@@](C)(O)C3=O` (some centres undefined), the growth is 2.57% (active) in the experiment on DU-145 prostate; 81% in the experiment with K-562 leukemia; -44.4% (active) with MALME-3M melanoma; 9.08% (active) in the experiment on MDA-MB-231 breast; -64.4% (active) in the experiment on RXF 393 renal; 7.19% (active) with SF-268 CNS. For the same molecule, the growth with SF-295 CNS is -4% (active); in the experiment on SF-539 CNS, -39.6% (active); in the experiment on M14 melanoma, -43.1% (active); in the experiment on HCT-15 colon, 6.97% (active); in the experiment on HT29 colon, -0.501% (active); in the experiment on SNB-75 CNS, -56.5% (active). In addition, the growth with SNB-19 CNS was 7.17% (active); in the experiment on U251 CNS, 2.06% (active); in the experiment with PC-3 prostate it was 11.5%; in the experiment on SK-MEL-5 melanoma, -75.7% (active); in the experiment with UACC-62 melanoma, -45.2% (active); in the experiment with LOX IMVI melanoma, -14.3% (active). The growth with SK-MEL-28 melanoma is -22.5% (active).
As for `Nc1ncnc2c1ccn2-c1cccc(NC(=O)c2ccc(N3CCOCC3)c(C(F)(F)F)c2)c1`, the growth in the experiment with DU-145 prostate was 57.8%; in the experiment on K-562 leukemia, 21%; with MALME-3M melanoma, 65.3%; in the experiment on MDA-MB-231 breast it was 46.6%; in the experiment on RXF 393 renal it was 19.4%; in the experiment on SF-268 CNS, 55%. The growth was 28.6% in the experiment on SF-295 CNS; 46.9% in the experiment on SF-539 CNS; 44.5% in the experiment with M14 melanoma; 31.5% in the experiment with HCT-15 colon; 38.2% with HT29 colon; 67.3% in the experiment on SNB-75 CNS. Moreover, the growth is 95.7% in the experiment on SNB-19 CNS; 39.5% in the experiment with U251 CNS; 35.6% with PC-3 prostate; 43.4% in the experiment on UACC-62 melanoma; 41.2% with LOX IMVI melanoma; 81.2% in the experiment on SK-MEL-28 melanoma.
For the molecule `COc1cc(-c2nc(C(=O)NCC(=O)O)nn2-c2ccc(Cl)cc2)cc(OC)c1OC`, the growth is 111% with DU-145 prostate; 89.4% with K-562 leukemia; 111% in the experiment on MALME-3M melanoma; 106% with MDA-MB-231 breast; 108% with SF-268 CNS; 95.2% in the experiment with SF-295 CNS. In addition, the growth is 102% in the experiment on SF-539 CNS; 98.5% in the experiment on M14 melanoma; 102% in the experiment with HCT-15 colon; 106% with HT29 colon; 115% in the experiment on SNB-75 CNS; 109% in the experiment on SNB-19 CNS. For the same molecule, the growth was 96.6% with U251 CNS; 94.3% in the experiment with PC-3 prostate; 98.3% in the experiment on SK-MEL-5 melanoma; 104% with UACC-62 melanoma; 84.9% with LOX IMVI melanoma; 104% in the experiment on SK-MEL-28 melanoma.
As to `O=C(Cc1ccccc1)Nc1nnc(NC2CCN(c3nnc(NC(=O)Cc4ccccc4)s3)CC2)s1`, the growth in the experiment on DU-145 prostate is 91.7%; in the experiment with K-562 leukemia it was 87.9%; with MALME-3M melanoma it was 82.8%; with MDA-MB-231 breast, 77.5%; with SF-268 CNS, 91.1%; in the experiment with SF-295 CNS, 56.8%. The growth was 93.5% with SF-539 CNS; 85.2% in the experiment with M14 melanoma; 99.4% with HCT-15 colon; 94.4% in the experiment with HT29 colon; 106% with SNB-75 CNS; 107% in the experiment with SNB-19 CNS. Moreover, the growth with U251 CNS is 90.8%; in the experiment with PC-3 prostate it was 87.1%; in the experiment with SK-MEL-5 melanoma it was 98.7%; with UACC-62 melanoma, 89%; in the experiment on LOX IMVI melanoma, 69.2%; in the experiment on SK-MEL-28 melanoma, 107%.
In the case of `NS(=O)(=O)c1ccc(CCN2C(=O)/C(=C\c3ccc(Cl)cc3)C=C2c2ccc3ccccc3c2)cc1`, the growth in the experiment on DU-145 prostate was 108%; in the experiment on K-562 leukemia, 96.4%; with MALME-3M melanoma, 98.8%; in the experiment on MDA-MB-231 breast, 90.5%; in the experiment with SF-268 CNS, 103%; in the experiment on SF-295 CNS, 99.1%. The growth was 101% with SF-539 CNS; 95% in the experiment on M14 melanoma; 94.9% with HCT-15 colon; 87.9% in the experiment with HT29 colon; 78.1% in the experiment on SNB-75 CNS; 92.5% in the experiment on SNB-19 CNS. Also, the growth in the experiment with U251 CNS was 85.5%; in the experiment with PC-3 prostate, 75.8%; in the experiment on SK-MEL-5 melanoma, 94.8%; in the experiment on UACC-62 melanoma it was 71.8%; in the experiment with LOX IMVI melanoma, 96.1%; in the experiment with SK-MEL-28 melanoma, 103%.
As for `CC(C)(C)C(=O)OCOP(=O)(OCOC(=O)C(C)(C)C)C1CCCN(OC(=O)c2ccccc2)C1=O` (centres undefined), the growth in the experiment on DU-145 prostate is 36.9%; with K-562 leukemia, 9.43% (active); with MALME-3M melanoma it was 29.4%; with MDA-MB-231 breast it was 12.7%; in the experiment with SF-268 CNS it was 36%; with SF-295 CNS, 57.3%. In addition, the growth is 53% in the experiment on SF-539 CNS; 47.2% in the experiment on M14 melanoma; 28.6% with HCT-15 colon; 5.75% (active) with HT29 colon; 73.1% with SNB-75 CNS; 14% in the experiment with SNB-19 CNS. Besides, the growth was 6.63% (active) in the experiment on U251 CNS; 49.7% with PC-3 prostate; -28% (active) with SK-MEL-5 melanoma; 4.95% (active) with UACC-62 melanoma; 40.1% in the experiment with LOX IMVI melanoma; -11.1% (active) with SK-MEL-28 melanoma.
With `Clc1nc(Cl)c2ncn(C/C=C\Cn3cnc4c(Cl)nc(Cl)nc43)c2n1`, the growth in the experiment with DU-145 prostate was -98.4% (active); with K-562 leukemia it was -24.8% (active); in the experiment on MALME-3M melanoma it was -72.7% (active); with MDA-MB-231 breast, -68.5% (active); with SF-268 CNS, -2.21% (active); in the experiment with SF-295 CNS it was -32.9% (active). In addition, the growth in the experiment with SF-539 CNS was -52.9% (active); with M14 melanoma it was -32.9% (active); in the experiment with HCT-15 colon, -44.7% (active); in the experiment on HT29 colon it was -65.9% (active); in the experiment with SNB-75 CNS it was -25.7% (active); in the experiment with SNB-19 CNS, 9.97% (active). The growth is -56.5% (active) in the experiment with U251 CNS; -57.6% (active) in the experiment with PC-3 prostate; -81.5% (active) in the experiment on SK-MEL-5 melanoma; -72.7% (active) in the experiment on UACC-62 melanoma; -80.1% (active) in the experiment with LOX IMVI melanoma; -19% (active) with SK-MEL-28 melanoma.

The values above are taken from PubChem BioAssay (NCI).
